Records with an inconclusive call do not appear. Where a call stands in place of a potency, no number is given. Values without a mark were called inactive. Active and inactive are the calls of the source. The call rests on the fitted dose curve; in most records, active means well fitted cell-killing curve with a large enough effect; inconclusive means small, poorly fitted or top-dose-only effect, or effect the other way; inactive means no such curve, though single readings can be large or run the other way.
Assays:
[1] = Viability qHTS for spleen associated tyrosine kinase inhibitor (SYKi) naive MV4-11 cells (AID 1963823); details: MV4-11 AML viability, CellTiter-Glo luminescence, 72 h; series mostly up to 45 µM; further: nearly all actives have a fitted effect of over 40% in size
Summary of the method: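 Seeding of 500 SYKi-naive MV4-11 cells per well onto pre-dispensed compounds preceded a 72 hr incubation at 37 C. Luminescent CellTiter-Glo signal, read after 10 min at room temperature, reflected viable cells.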

[2] = Viability qHTS for spleen associated tyrosine kinase inhibitor (SYKi) drug resistant MV4-11 cells (AID 1963824); details: SYKi-resistant MV4-11 viability, CellTiter-Glo, 72 h; series mostly up to 45 µM; further: nearly all actives have a fitted effect of over 35% in size
Summary of the method: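 CellTiter-Glo luminescence, read 10 min after reagent addition, reports viability after a 72 hr compound exposure. Cells are an MV4-11 line made resistant to SYK inhibition, seeded at 500 per well onto compound-containing plates.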
Potency means the concentration at half of the fitted maximal effect.

| SMILES | Potency [1] | Potency [2] | viability (% of control) [1] | viability, % of control [2] |
| --- | --- | --- | --- | --- |
| O=C(/C=C/c1ccc(O)cc1)O[C@H]1[C@H](OC2CCCCC2O)O[C@H](CO)[C@@H](O)[C@@H]1O (stereo not given in full) | inactive | inactive | – | – |
| COC(=O)CC(C)(O)CC(=O)OCc1ccc(O[C@@H]2O[C@H](CO)[C@@H](O)[C@H](O)[C@H]2O)cc1 (stereo not given in full) | inactive | inactive | – | – |
| OC1COC(OCC2OC(OCCc3ccccc3)C(O)C(O)C2O)C(O)C1O (stereo not given) | inactive | inactive | – | – |
| CC(C)(Cc1nc(-c2ccc(O)cn2)no1)C(=O)NC1=C(C(=O)O)CCCC1 | inactive | inactive | – | – |
| CC(C)C1NC(=O)C2CCCN2C1=O (stereo not given) | inactive | inactive | – | – |
| COc1cc(/C=C/C(=O)O[C@H]2[C@H](O)[C@@H](CO)O[C@@]2(CO)O[C@H]2O[C@H](CO)[C@@H](O)[C@H](O)[C@H]2O)ccc1O | inactive | inactive | – | – |
| CCC(C)C(=O)O[C@@H]1[C@@H](O)[C@@H](O[C@H]2O[C@H](CO)[C@@H](O)[C@H](O)[C@H]2O)O[C@H](CO)[C@H]1O (stereo not given in full) | inactive | inactive | – | – |
| NC1CCCCN(c2c(F)cc3c(=O)c(C(=O)O)cn(C4CC4)c3c2Cl)C1 (stereo not given) | inactive | inactive | – | – |
| CN(C)Cc1ccc(-c2cnn3c(-c4cccc(NC(=O)c5cccc(C(F)(F)F)c5)c4)ccnc23)cc1 | 2.91 µM (active) | 3.66 µM (active) | – | – |
| CC(C)=CCC[C@](C)(O[C@@H]1O[C@H](CO)[C@@H](O)[C@H](O)[C@H]1O)[C@H]1CC[C@]2(C)[C@@H]1[C@H](O)CC1[C@@]3(C)CC[C@H](O)C(C)(C)C3[C@@H](O[C@@H]3O[C@H](CO)[C@@H](O)[C@H](O)[C@H]3O[C@@H]3OC[C@@H](O)[C@H](O)[C@H]3O)C[C@]12C (stereo not given in full) | – | – | 84.7% [at 9.25 µM] | 84.8% [at 9.25 µM] |

From PubChem BioAssay (NCATS)
